The nature of experiment [1]: NCI Yeast Anticancer Drug Screen. Data for the rad50 strain (AID 155).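 Note: 0% = growth of vehicle-only cultures of the same strain.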 The following applies: S. cerevisiae rad50 strain growth inhibition, hits give high values. In short, it runs like this:
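Compounds were tested on a yeast strain with an engineered DNA damage repair alteration; the reported value is growth inhibition normalised to vehicle treatment.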

A short description of experiment [2]: NCI Yeast Anticancer Drug Screen. Data for the mec2-1 strain (AID 157). The following applies: S. cerevisiae mec2-1 strain, hits give high values. In a few lines:
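Cells of the genetically defined mec2-1 yeast strain are incubated with test compound. Inhibition of growth is calculated against vehicle-treated controls.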

Experiment [3] is described as follows: NCI Yeast Anticancer Drug Screen. Data for the sgs1 mgt1 strain (AID 161).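 Note: 0% = growth of cultures given vehicle only.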 The following applies: S. cerevisiae sgs1 mgt1 strain, hits give high values. In short, it runs like this:
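Test agents were incubated with a DNA-repair-mutant yeast strain. Growth was then read and compared against vehicle-treated controls.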

A short description of experiment [4]: NCI Yeast Anticancer Drug Screen. Data for the cln2 rad14 strain (AID 165).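 Note: 0% = growth equal to vehicle treated cultures.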 As to conditions: S. cerevisiae cln2 rad14 strain, hits give high values. In short, it runs like this:
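The screen exposed genetically defined yeast (cln2 rad14) to test compounds and scored growth inhibition relative to vehicle-treated controls.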

Experiment [5] is described as follows: NCI Yeast Anticancer Drug Screen. Data for the bub3 strain (AID 167). As to conditions: S. cerevisiae bub3 mutant strain, hits give high values. In short, it runs like this:
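Growth of a checkpoint-deficient yeast mutant is measured after compound exposure. Values represent inhibition relative to vehicle.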

A short description of experiment [6]: NCI Yeast Anticancer Drug Screen. Data for the mlh1 rad18 strain (AID 175). As to conditions: S. cerevisiae mlh1 rad18 strain growth inhibition, hits give high values. In short, it runs like this: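 Compound-treated yeast growth, normalised to vehicle controls. Strain bears defined DNA repair mutations.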
[7] abbreviates: at 5.0 µM (retest, dose inferred, filed as 0.5).
Setting [8] is: at 50.0 µM (retest, dose inferred, filed as 5.0).

“And” between values parts separate entries of the source, which are not always exact repeats. Equal values may be shown once. About 79,000 compounds went through this panel and 15% of them were active in at least one assay; those are over-represented in the sample as a whole. A number with no mark means an inactive call. The source made the active and inactive calls. Cut-off read from the data, not from the text of the source: active = growth inhibition above about 70%; inactive = the rest.

Turning to `Cc1ccc(-c2c(C#N)c(-c3ccc(C)cc3)n(NS(=O)(=O)c3ccccc3)c(=O)c2C#N)cc1`, the growth inhibition in experiment [1] (setting [7]) is 30%; in experiment [1] (setting [8]), 84% (active); in experiment [2] (setting [7]), 38%; in experiment [2] (setting [8]), 94% (active); in experiment [3] (setting [7]) it was 29%; in experiment [3] (setting [8]), 94% (active). The growth inhibition in experiment [4] (setting [7]) is 53%; in experiment [4] (setting [8]) it was 93% (active); in experiment [5] (setting [7]), 52%; in experiment [5] (setting [8]) it was 95% (active); in experiment [6] (setting [7]), 33%; in experiment [6] (setting [8]), 85% (active).

As to `CCC(C)(CC)c1ccc(O)cc1`, the growth inhibition in experiment [1] (setting [7]) was 14%; in experiment [1] (setting [8]) it was 78% (active); in experiment [2] (setting [7]) it was -1%; in experiment [2] (setting [8]), 45%; in experiment [3] (setting [7]), -3%; in experiment [3] (setting [8]) it was 77% (active). In addition, the growth inhibition in experiment [4] (setting [7]) is -2%; in experiment [4] (setting [8]) it was 23%; in experiment [5] (setting [7]), 0%; in experiment [5] (setting [8]), 44%; in experiment [6] (setting [7]), 33%; in experiment [6] (setting [8]), 76% (active).

Regarding `CC(O)C(=O)NCCc1ccccc1` (stereo unspecified), the growth inhibition was 8% in experiment [1] (setting [7]); 4% in experiment [1] (setting [8]); -3% in experiment [2] (setting [7]); -2% in experiment [2] (setting [8]); -1% in experiment [3] (setting [7]); 1% in experiment [3] (setting [8]). For the same compound, the growth inhibition is 2% in experiment [4] (setting [7]); 3% in experiment [4] (setting [8]); -1% in experiment [5] (setting [7]); -2% in experiment [5] (setting [8]); 4% in experiment [6] (setting [7]); 10% in experiment [6] (setting [8]).

`NCCN1C(=O)CNC1=S`: the growth inhibition in experiment [1] (setting [7]) was -23%; in experiment [1] (setting [8]), 30%; in experiment [2] (setting [7]), -1%; in experiment [2] (setting [8]), -4%; in experiment [3] (setting [7]) it was 3%; in experiment [3] (setting [8]), 3%. The growth inhibition in experiment [4] (setting [7]) is 0%; in experiment [4] (setting [8]) it was -3%; in experiment [5] (setting [7]), -1%; in experiment [5] (setting [8]), -5%; in experiment [6] (setting [7]), 10%; in experiment [6] (setting [8]), 17%.

On to `CC(C)c1cc([N+](=O)[O-])c(O)c([N+](=O)[O-])c1`, for which the growth inhibition in experiment [1] (setting [7]) was 46%; in experiment [1] (setting [8]), 92% (active); in experiment [2] (setting [7]), 14%; in experiment [2] (setting [8]), 75% (active); in experiment [3] (setting [7]), 13%; in experiment [3] (setting [8]), 78% (active). Further, the growth inhibition in experiment [4] (setting [7]) was 18%; in experiment [4] (setting [8]), 76% (active); in experiment [5] (setting [7]), 29%; in experiment [5] (setting [8]), 89% (active); in experiment [6] (setting [7]) it was 24%; in experiment [6] (setting [8]), 91% (active).

Take `CCSC(=O)c1ccc([N+](=O)[O-])o1`: the growth inhibition is 20% in experiment [1] (setting [7]); 99% (active) in experiment [1] (setting [8]); 6% in experiment [2] (setting [7]); 100% (active) in experiment [2] (setting [8]); 31% in experiment [3] (setting [7]); 100% (active) in experiment [3] (setting [8]). In addition, the growth inhibition in experiment [4] (setting [7]) is 9%; in experiment [4] (setting [8]), 99% (active); in experiment [5] (setting [7]), 13%; in experiment [5] (setting [8]), 100% (active); in experiment [6] (setting [7]), -9%; in experiment [6] (setting [8]), 99% (active).

In the case of `O=C(O)/C=C\C(=O)NNc1ccccc1`, the growth inhibition was 12% in experiment [1] (setting [7]); 96% (active) in experiment [1] (setting [8]); -2% in experiment [2] (setting [7]); 95% (active) in experiment [2] (setting [8]); 5% in experiment [3] (setting [7]); 98% (active) in experiment [3] (setting [8]). For the same compound, the growth inhibition was 10% in experiment [4] (setting [7]); 82% (active) in experiment [4] (setting [8]); 14% in experiment [5] (setting [7]); 99% (active) in experiment [5] (setting [8]); -7% in experiment [6] (setting [7]); 94% (active) in experiment [6] (setting [8]).

Take `CC(=O)Oc1ccc(OC(C)=O)c2c1CC=CC2`: the growth inhibition was 3% in experiment [1] (setting [7]); 2% in experiment [1] (setting [8]); -1% in experiment [2] (setting [7]); 1% in experiment [2] (setting [8]); 2% in experiment [3] (setting [7]); 10% in experiment [3] (setting [8]). In addition, the growth inhibition in experiment [5] (setting [7]) was 4%; in experiment [5] (setting [8]), 8%; in experiment [6] (setting [7]) it was -20%; in experiment [6] (setting [8]), 2%.

For the compound `CC(C)(C)S(=O)(=O)O.[Ag]`, the growth inhibition was 99% (active) in experiment [1] (setting [7]); 99% (active) in experiment [1] (setting [8]); 100% (active) in experiment [3] (setting [7]); 100% (active) in experiment [3] (setting [8]); 99% (active) in experiment [4] (setting [7]); 99% (active) in experiment [4] (setting [8]). In addition, the growth inhibition in experiment [5] (setting [7]) was 100% (active); in experiment [5] (setting [8]), 99% (active); in experiment [6] (setting [7]), 99% (active); in experiment [6] (setting [8]) it was 99% (active).

With `OCCNC(c1ccc(Cl)cc1)C(O)c1ccc(Cl)cc1` (stereo unspecified), the growth inhibition was 5% in experiment [1] (setting [7]); 62% in experiment [1] (setting [8]); -3% in experiment [2] (setting [7]); 13% in experiment [2] (setting [8]); 0% in experiment [3] (setting [7]); 77% (active) in experiment [3] (setting [8]). The growth inhibition in experiment [4] (setting [7]) is 11%; in experiment [4] (setting [8]), 8%; in experiment [5] (setting [7]) it was 6%; in experiment [5] (setting [8]), 55%; in experiment [6] (setting [7]) it was -4%; in experiment [6] (setting [8]), 59%.

In the case of `O=Cc1ccc(O)c(O)c1O`, the growth inhibition in experiment [1] (setting [7]) was -7%; in experiment [1] (setting [8]), 66%; in experiment [2] (setting [7]), -3%; in experiment [2] (setting [8]), 54%; in experiment [3] (setting [7]), -6%; in experiment [3] (setting [8]), 35%. Further, the growth inhibition in experiment [4] (setting [7]) is 0%; in experiment [4] (setting [8]) it was 36%; in experiment [5] (setting [7]) it was 9%; in experiment [5] (setting [8]), 73% (active); in experiment [6] (setting [7]) it was -30%; in experiment [6] (setting [8]) it was 86% (active).

Consider `C=CCC(N)C(=O)O` (stereo unspecified), for which the growth inhibition in experiment [1] (at 50.0 µM) is -11.9% and -1%; in experiment [2] (at 50.0 µM) it was -20.6% and -4.45%; in experiment [3] (at 50.0 µM) it was 4.95% and -1.85%; in experiment [4] (at 50.0 µM), 13.5% and 2.3%; in experiment [5] (at 50.0 µM) it was -10.6% and 8.3%; in experiment [6] (at 50.0 µM) it was -1.7% and -3%.

As for `CC(=O)c1ccc2c(c1)sc1cc(C(C)=O)ccc12`, the growth inhibition in experiment [1] (setting [7]) is 30%; in experiment [1] (setting [8]), 98% (active); in experiment [2] (setting [7]) it was 15%; in experiment [2] (setting [8]), 98% (active); in experiment [3] (setting [7]), 8%; in experiment [3] (setting [8]), 99% (active). Also, the growth inhibition in experiment [4] (setting [7]) is 9%; in experiment [4] (setting [8]) it was 97% (active); in experiment [6] (setting [7]), 23%; in experiment [6] (setting [8]) it was 98% (active).

For the compound `C=COC(=O)c1ccccc1C(=O)OCCCC`, the growth inhibition is 8% in experiment [1] (setting [7]); 22% in experiment [1] (setting [8]); -2% in experiment [2] (setting [7]); 3% in experiment [2] (setting [8]); 5% in experiment [3] (setting [7]); 37% in experiment [3] (setting [8]). The growth inhibition in experiment [4] (setting [7]) is 7%; in experiment [4] (setting [8]), -6%; in experiment [5] (setting [7]), 4%; in experiment [5] (setting [8]) it was 27%; in experiment [6] (setting [7]) it was 18%; in experiment [6] (setting [8]), 6%.

The record behind these values is PubChem BioAssay (NCI).
